Results reported in PubChem BioAssay (NCI).
This is part of a sample that, as a whole, favours compounds with a hit. Of some 83,000 tested, about 20% had one in any assay.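 Plates (96-well) were seeded with cells, treated with compound at one concentration, and incubated for 48 hours before percent growth was determined.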 Unmarked numbers belong to inactive results. Calls of active or inactive are those of the source. How the source made its calls: active means growth percent below 10; inactive means the rest.

Each molecule was assayed on MDA-MB-468 breast (assay: NCI-60 one-dose screen, 48 h (100 = growth as untreated, 0 = no growth, -100 = all killed)). Settings: 10 µM unless noted.
With Cc1cccc(-c2cc(O)c(C(=O)N3CCOCC3)s2)c1 the growth was 14.1%. With CC(C)(C)c1ccc(C(=O)N/N=C/c2ccc(O)cc2O)cc1 the growth was -32.5% (active). In the case of COC(=O)C(Cc1ccccc1)NS(=O)(=O)/N=C1\NC(=O)NC1=C(Cl)Cl (centres undefined), the growth is reported as 16.3%. In the case of CCOC(=O)c1sc(-c2ccc(OS(=O)(=O)c3ccc(Br)s3)c(C=O)c2)nc1C, the growth is reported as 18.1%. In the case of COc1cc(NC(N)=NCCC(C)(C)Oc2ccc(C(F)(F)F)cc2)ncc1C#N, the growth is reported as -84.4% (active). COc1ccc(/C=C2\COc3ccc(O)c(O)c3C2=O)c(OC)c1 showed a growth of 27.9%. For COc1ccc(-c2cc(Cc3cccs3)c(=O)n(Cn3ccc4ccccc43)n2)cc1, the growth was 110%. With COc1ccc(-c2nn(-c3cccc(NC(=O)c4cc(C(F)(F)F)cc(C(F)(F)F)c4)c3)cc2-c2ccncc2)cc1Cl the growth was 61.4%. In the case of CC(C)(C)n1cc(-c2ccnc(NCCNS(=O)(=O)c3ccc(C(F)(F)F)cc3)c2)c(-c2cccc(O)c2)n1, the growth is reported as 36.8%. In the case of O=[N+]([O-])c1ccc(/C=N\Nc2ccccc2)cc1, the growth is reported as 94.7%. For O=C1c2cccc3cccc(c23)C(=O)N1N1C(=O)c2cccc3c(NC4CCCCC4)ccc(c23)C1=O, the growth was 100%. For O=C(O)c1cn(C2CC2)c2cc(N3CCN(Cc4nnc(Nc5ccccc5)o4)CC3)c(F)cc2c1=O, the growth was 114%. Cc1nc(-c2ccccc2O)ccc1C(=O)N=Nc1c(O)[nH]c2ccc(Br)cc12 was tested, and the growth was 90.2%. For Cc1ccc(-c2nnc(SCc3ccc(O)c4ncccc34)n2-c2ccccc2)cc1, the growth was 9.08% (active).
